Among the data in publication PMC7862700, “An all-to-all approach to the identification of sequence-specific readers for epigenetic DNA modifications on cytosine” are binding signal values, retold here.

Common to all, as to assay: DAPPL (digital affinity profiling via proximity ligation, sequencing); 10 mM Tris-HCl pH 7.5, 50 mM NaCl, 1 mM DTT, 4% glycerol, room temperature, 30 min; GST-TFs on glutathione beads, 16-mer random dsDNA library, 0.1% formaldehyde crosslink after washing; high values mean tight binding
Common to all, as to conditions: protein: recombinant; tags: N-terminal GST; dsDNA, one strand shown

For experiment [1], the target named is T1, ERF (Homo sapiens, UniProt P50548 1-548).
T1 sequence: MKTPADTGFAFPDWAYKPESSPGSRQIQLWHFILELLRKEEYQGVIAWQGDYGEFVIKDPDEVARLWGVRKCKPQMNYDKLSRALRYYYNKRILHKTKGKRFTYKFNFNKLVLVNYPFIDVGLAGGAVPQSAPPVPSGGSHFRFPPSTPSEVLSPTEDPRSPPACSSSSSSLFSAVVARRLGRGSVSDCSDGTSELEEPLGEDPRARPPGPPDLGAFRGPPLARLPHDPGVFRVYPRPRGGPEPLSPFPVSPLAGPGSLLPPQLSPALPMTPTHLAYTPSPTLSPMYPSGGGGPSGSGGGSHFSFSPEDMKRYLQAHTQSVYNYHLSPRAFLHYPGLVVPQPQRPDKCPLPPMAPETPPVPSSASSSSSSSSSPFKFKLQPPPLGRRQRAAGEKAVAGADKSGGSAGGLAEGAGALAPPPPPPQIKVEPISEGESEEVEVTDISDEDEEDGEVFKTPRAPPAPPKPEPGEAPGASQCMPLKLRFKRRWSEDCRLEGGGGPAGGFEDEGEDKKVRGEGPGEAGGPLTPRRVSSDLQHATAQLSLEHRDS
An outline of the steps:
(§1)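 Human transcription factors carrying a GST fusion were produced in yeast, bound to glutathione beads, tagged with DNA barcodes and pooled together with a tag-only sample. Each pool was held with 200 nmole of a random double-stranded 16-mer DNA library in Tris/NaCl/DTT/glycerol buffer for 30 min at room temperature, then washed, crosslinked in 0.1% formaldehyde, proximity-ligated with BsaI/T4 ligase (1 h, 37 °C), PCR-amplified and sequenced on an Illumina NextSeq500. Binding signal is the read frequency of each hexamer for a given factor divided by its frequency in the tag-only sample.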

Experiment [2] deals with T2, ETV3L (Homo sapiens, UniProt Q6ZN32 1-361).
T2 sequence: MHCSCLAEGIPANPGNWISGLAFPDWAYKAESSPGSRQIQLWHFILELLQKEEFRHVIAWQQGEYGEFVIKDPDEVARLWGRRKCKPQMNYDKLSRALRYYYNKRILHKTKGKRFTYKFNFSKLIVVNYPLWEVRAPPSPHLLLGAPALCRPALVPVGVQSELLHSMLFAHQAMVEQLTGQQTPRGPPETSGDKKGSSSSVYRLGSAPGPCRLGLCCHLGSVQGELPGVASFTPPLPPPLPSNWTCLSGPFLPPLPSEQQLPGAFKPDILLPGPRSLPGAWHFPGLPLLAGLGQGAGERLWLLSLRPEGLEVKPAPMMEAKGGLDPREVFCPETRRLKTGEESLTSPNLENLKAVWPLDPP
The gist of the method:
as §1

Experiment [3] concerns the target T3, ETS2 (Homo sapiens, UniProt P15036 1-469).
T3 sequence: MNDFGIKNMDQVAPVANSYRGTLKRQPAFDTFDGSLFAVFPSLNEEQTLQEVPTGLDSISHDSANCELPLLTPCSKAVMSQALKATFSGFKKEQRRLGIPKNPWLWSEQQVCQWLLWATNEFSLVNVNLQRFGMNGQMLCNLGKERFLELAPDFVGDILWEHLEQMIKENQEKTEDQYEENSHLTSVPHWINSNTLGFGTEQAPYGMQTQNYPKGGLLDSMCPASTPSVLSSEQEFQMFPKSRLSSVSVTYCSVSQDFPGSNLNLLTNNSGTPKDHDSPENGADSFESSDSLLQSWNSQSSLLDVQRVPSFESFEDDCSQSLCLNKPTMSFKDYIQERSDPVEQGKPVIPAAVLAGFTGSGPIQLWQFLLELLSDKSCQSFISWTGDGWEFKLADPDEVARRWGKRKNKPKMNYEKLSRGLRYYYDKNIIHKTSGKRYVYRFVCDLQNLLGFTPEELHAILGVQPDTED
The gist of the method: as §1

Experiment [4] has as its target T4, SPDEF (Homo sapiens, UniProt O95238 1-335).
T4 sequence: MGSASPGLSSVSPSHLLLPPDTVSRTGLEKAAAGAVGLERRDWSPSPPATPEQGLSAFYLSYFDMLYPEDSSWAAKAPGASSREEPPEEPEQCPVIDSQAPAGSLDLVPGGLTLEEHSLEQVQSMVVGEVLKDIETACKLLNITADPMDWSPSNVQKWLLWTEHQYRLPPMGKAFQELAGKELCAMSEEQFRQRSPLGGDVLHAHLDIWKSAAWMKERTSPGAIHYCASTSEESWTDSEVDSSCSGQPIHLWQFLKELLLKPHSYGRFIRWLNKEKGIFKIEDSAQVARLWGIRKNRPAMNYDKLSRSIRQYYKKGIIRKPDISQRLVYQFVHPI
The gist of the method: as §1

In experiment [5] the target is T5, ETV7 (Homo sapiens, UniProt Q9Y603 1-341).
T5 sequence: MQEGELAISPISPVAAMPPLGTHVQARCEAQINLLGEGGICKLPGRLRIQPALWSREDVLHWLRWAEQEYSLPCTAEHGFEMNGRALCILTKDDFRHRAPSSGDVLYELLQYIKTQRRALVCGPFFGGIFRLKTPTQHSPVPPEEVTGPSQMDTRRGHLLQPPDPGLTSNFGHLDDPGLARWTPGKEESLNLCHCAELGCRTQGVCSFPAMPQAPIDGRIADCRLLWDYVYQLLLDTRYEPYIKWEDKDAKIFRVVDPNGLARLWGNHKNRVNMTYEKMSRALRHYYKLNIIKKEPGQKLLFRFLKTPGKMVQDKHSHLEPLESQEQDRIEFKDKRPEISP
An outline of the steps:
as §1

The target of experiment [6] is T6, ELF5 (Homo sapiens, UniProt Q9UKW6-2 1-255).
T6 sequence: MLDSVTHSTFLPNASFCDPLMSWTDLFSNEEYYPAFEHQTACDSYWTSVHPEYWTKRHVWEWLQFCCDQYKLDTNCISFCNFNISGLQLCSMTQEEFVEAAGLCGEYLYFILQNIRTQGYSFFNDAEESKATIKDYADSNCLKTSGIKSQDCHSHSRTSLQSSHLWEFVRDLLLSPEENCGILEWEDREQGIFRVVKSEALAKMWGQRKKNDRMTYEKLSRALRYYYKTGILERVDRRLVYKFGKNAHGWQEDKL
An outline of the steps: as §1

Experiment [7] has as its target T7, ETV3 (Homo sapiens, UniProt P41162-2 1-143).
T7 sequence: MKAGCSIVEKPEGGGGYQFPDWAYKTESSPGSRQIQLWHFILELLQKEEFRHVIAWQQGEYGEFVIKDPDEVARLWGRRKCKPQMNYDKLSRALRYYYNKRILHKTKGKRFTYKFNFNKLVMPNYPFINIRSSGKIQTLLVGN
The gist of the method: as §1

Experiment [8] deals with ETV6 (Homo sapiens, UniProt P41212 1-452). An outline of the steps:
as §1

Chain of ETV6 (P41212 whole entry): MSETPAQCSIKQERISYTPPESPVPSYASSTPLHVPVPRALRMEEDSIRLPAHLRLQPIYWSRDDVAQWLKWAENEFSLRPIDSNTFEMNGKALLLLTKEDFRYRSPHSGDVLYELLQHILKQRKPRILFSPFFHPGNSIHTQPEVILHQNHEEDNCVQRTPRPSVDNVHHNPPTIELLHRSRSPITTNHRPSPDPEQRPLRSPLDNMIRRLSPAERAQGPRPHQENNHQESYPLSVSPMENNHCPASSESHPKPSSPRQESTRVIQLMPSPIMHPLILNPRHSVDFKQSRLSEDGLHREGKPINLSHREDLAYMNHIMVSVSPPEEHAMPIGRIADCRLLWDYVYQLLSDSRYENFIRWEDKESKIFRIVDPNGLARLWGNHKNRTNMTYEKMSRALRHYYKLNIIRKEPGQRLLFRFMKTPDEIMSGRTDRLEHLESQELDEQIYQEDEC

As to TCACGC, the binding signal in experiment [1] is 1.26 fold enrichment (6-mer frequency, TF over GST control); in experiment [2], 1.2 fold enrichment (6-mer frequency, TF over GST control); in experiment [3] it was 1.11 fold enrichment (6-mer frequency, TF over GST control); in experiment [4], 1.12 fold enrichment (6-mer frequency, TF over GST control); in experiment [5], 1.16 fold enrichment (6-mer frequency, TF over GST control); in experiment [6], 1.15 fold enrichment (6-mer frequency, TF over GST control). Also, the binding signal in experiment [7] was 1.07 fold enrichment (6-mer frequency, TF over GST control); in experiment [8] it was 1.15 fold enrichment (6-mer frequency, TF over GST control).
TATAGG: the binding signal in experiment [1] is 1.18 fold enrichment (6-mer frequency, TF over GST control); in experiment [2], 1.14 fold enrichment (6-mer frequency, TF over GST control); in experiment [3], 1.13 fold enrichment (6-mer frequency, TF over GST control); in experiment [4] it was 1.19 fold enrichment (6-mer frequency, TF over GST control); in experiment [5] it was 1.22 fold enrichment (6-mer frequency, TF over GST control); in experiment [6], 1.23 fold enrichment (6-mer frequency, TF over GST control). In addition, the binding signal in experiment [7] was 1.17 fold enrichment (6-mer frequency, TF over GST control); in experiment [8], 1.11 fold enrichment (6-mer frequency, TF over GST control).
On to TATCGT, for which the binding signal in experiment [1] is 1.28 fold enrichment (6-mer frequency, TF over GST control); in experiment [2], 1.08 fold enrichment (6-mer frequency, TF over GST control); in experiment [3], 1.11 fold enrichment (6-mer frequency, TF over GST control); in experiment [4], 1.07 fold enrichment (6-mer frequency, TF over GST control); in experiment [5], 1.08 fold enrichment (6-mer frequency, TF over GST control); in experiment [6], 1.08 fold enrichment (6-mer frequency, TF over GST control). Also, the binding signal is 1.15 fold enrichment (6-mer frequency, TF over GST control) in experiment [7] and 1.12 fold enrichment (6-mer frequency, TF over GST control) in experiment [8].
As to CCTTTC, the binding signal in experiment [1] was 1.62 fold enrichment (6-mer frequency, TF over GST control); in experiment [2], 1.54 fold enrichment (6-mer frequency, TF over GST control); in experiment [3], 1.59 fold enrichment (6-mer frequency, TF over GST control); in experiment [4], 1.5 fold enrichment (6-mer frequency, TF over GST control); in experiment [5], 1.39 fold enrichment (6-mer frequency, TF over GST control); in experiment [6], 1.75 fold enrichment (6-mer frequency, TF over GST control). The binding signal in experiment [7] is 1.62 fold enrichment (6-mer frequency, TF over GST control); in experiment [8], 1.62 fold enrichment (6-mer frequency, TF over GST control).
Regarding AACTTT, the binding signal in experiment [1] was 1.27 fold enrichment (6-mer frequency, TF over GST control); in experiment [2] it was 1.26 fold enrichment (6-mer frequency, TF over GST control); in experiment [3] it was 1.2 fold enrichment (6-mer frequency, TF over GST control); in experiment [4], 1.17 fold enrichment (6-mer frequency, TF over GST control); in experiment [5] it was 1.2 fold enrichment (6-mer frequency, TF over GST control); in experiment [6], 1.3 fold enrichment (6-mer frequency, TF over GST control). Besides, the binding signal in experiment [7] was 1.4 fold enrichment (6-mer frequency, TF over GST control); in experiment [8], 1.22 fold enrichment (6-mer frequency, TF over GST control).
Regarding TTCGTT, the binding signal in experiment [1] was 1.37 fold enrichment (6-mer frequency, TF over GST control); in experiment [2], 1.37 fold enrichment (6-mer frequency, TF over GST control); in experiment [3], 1.3 fold enrichment (6-mer frequency, TF over GST control); in experiment [4], 1.39 fold enrichment (6-mer frequency, TF over GST control); in experiment [5], 1.55 fold enrichment (6-mer frequency, TF over GST control); in experiment [6] it was 1.32 fold enrichment (6-mer frequency, TF over GST control). The binding signal in experiment [7] is 1.3 fold enrichment (6-mer frequency, TF over GST control); in experiment [8], 1.29 fold enrichment (6-mer frequency, TF over GST control).
ATGATA: the binding signal was 1.21 fold enrichment (6-mer frequency, TF over GST control) in experiment [1]; 1.22 fold enrichment (6-mer frequency, TF over GST control) in experiment [2]; 1.17 fold enrichment (6-mer frequency, TF over GST control) in experiment [3]; 1.22 fold enrichment (6-mer frequency, TF over GST control) in experiment [4]; 1.16 fold enrichment (6-mer frequency, TF over GST control) in experiment [5]; 1.23 fold enrichment (6-mer frequency, TF over GST control) in experiment [6]. Besides, the binding signal in experiment [7] was 1.2 fold enrichment (6-mer frequency, TF over GST control); in experiment [8] it was 1.18 fold enrichment (6-mer frequency, TF over GST control).
On to CTAGAT, for which the binding signal in experiment [1] is 1.24 fold enrichment (6-mer frequency, TF over GST control); in experiment [2], 1.34 fold enrichment (6-mer frequency, TF over GST control); in experiment [3] it was 1.2 fold enrichment (6-mer frequency, TF over GST control); in experiment [4], 1.26 fold enrichment (6-mer frequency, TF over GST control); in experiment [5], 1.2 fold enrichment (6-mer frequency, TF over GST control); in experiment [6], 1.11 fold enrichment (6-mer frequency, TF over GST control). Besides, the binding signal in experiment [7] is 1.19 fold enrichment (6-mer frequency, TF over GST control); in experiment [8] it was 1.05 fold enrichment (6-mer frequency, TF over GST control).
